# Records with an inconclusive call do not appear.
# Experiment: CCRF-CEM leukemia cell viability loss, dose response, HRAS target identification, CellTiter-Glo ATP luminescence, 8/24/48 h, dry powder (AID 720607)
# Conditions: 8-48 h, 8 h series, top conc, at 35 µM, stronger effect = lower value
row,SMILES,activity change
1,COC(=O)c1ccc([C@@H]2c3[nH]c4ccccc4c3C[C@@H](C(=O)OC)N2C(=O)CCl)cc1,-77.8%
2,COc1ccc(N(C(=O)CCl)C(C(=O)NCCc2ccccc2)c2cccs2)cc1Cl (configuration not stated),-85.7%
3,Cc1onc(C(=O)N2CCN(C(c3ccncc3)c3ccncc3)CC2)c1[N+](=O)[O-],-2.67%
4,C#CCCCC(=O)NCCOCCOCCOc1ccc(N(C(=O)CCl)C(C(=O)NCCc2ccccc2)c2cccs2)cc1Cl (configuration not stated),-87.7%
5,CC(C)(C)OC(=O)NCCOCCOCCOc1ccc(N(C(=O)CCl)C(C(=O)NCCc2ccccc2)c2cccs2)cc1Cl (configuration not stated),-88.9%
6,Cc1onc(C(=O)N2CCN(C(c3ccc(Cl)cc3)c3ccc(Cl)cc3)CC2)c1[N+](=O)[O-],-63.7%

# Same assay, conditions: 8-48 h, 24 h series, top conc, at 35 µM, stronger effect = lower value
row,SMILES,activity change
1,COC(=O)c1ccc([C@@H]2c3[nH]c4ccccc4c3C[C@@H](C(=O)OC)N2C(=O)CCl)cc1,-98.1%
2,COc1ccc(N(C(=O)CCl)C(C(=O)NCCc2ccccc2)c2cccs2)cc1Cl (configuration not stated),-98%
3,Cc1onc(C(=O)N2CCN(C(c3ccncc3)c3ccncc3)CC2)c1[N+](=O)[O-],-2.69%
4,C#CCCCC(=O)NCCOCCOCCOc1ccc(N(C(=O)CCl)C(C(=O)NCCc2ccccc2)c2cccs2)cc1Cl (configuration not stated),-97.5%
5,CC(C)(C)OC(=O)NCCOCCOCCOc1ccc(N(C(=O)CCl)C(C(=O)NCCc2ccccc2)c2cccs2)cc1Cl (configuration not stated),-98.2%
6,Cc1onc(C(=O)N2CCN(C(c3ccc(Cl)cc3)c3ccc(Cl)cc3)CC2)c1[N+](=O)[O-],-96.7%
